Screening data as filed in PubChem.
Hits are enriched below; roughly 0.33% of the tested compounds scored in any of these assays.
IL-2 act = activates IL-2 in a cell-based reporter assay. IL-2 activation reporter assay, cell-based qHTS; stimulated with anti-CD3/CD4/CD28 beads; in transgenic mouse T cells. activation, % (series mostly up to about 46 µM). 360,000 compounds, 0.065% hits. AID 652025; in the data active means activation above about 50%; inconclusive means mostly about 30% to 49%
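Unstimulated transgenic mouse T cells preincubated 60 min with compound, then stimulated with anti-CD3/anti-CD4-coated beads plus anti-CD28 for 18 h at 37 degrees C. IL-2 response read as EGFP and DsRed fluorescence by plate cytometry.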
PKM2 act = PKM2 (human) enzyme activation; P14618; purified PKM2, Kinase-Glo ATP luminescence, activation; response scale: 0% is enzyme alone, no compound; Potency, µM (doses to about 57.5 µM), hits mostly activators; 260,000 compounds, 0.34% hits; AID 1631; further: nearly all actives have a fitted effect of over 55% in size
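Purified hPK-M2 (>95% pure) converted ADP (0.1 mM final) to ATP with 0.5 mM PEP in 50 mM imidazole pH7.2, KCl, MgCl2, Tween 20, BSA; 1 h at room temperature. ATP detected by Kinase-Glo luminescence.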
S-ASM inh = inhibitors of human secretory acid sphingomyelinase; AID 504937; placental ASM, HMU-PC fluorogenic substrate, 60 min; P17405; 340,000 compounds, 0.006% hits; Potency, µM (top dose mostly 57.5 µM), hits mostly inhibitors
Target sequence (P17405 47-631 limits assumed): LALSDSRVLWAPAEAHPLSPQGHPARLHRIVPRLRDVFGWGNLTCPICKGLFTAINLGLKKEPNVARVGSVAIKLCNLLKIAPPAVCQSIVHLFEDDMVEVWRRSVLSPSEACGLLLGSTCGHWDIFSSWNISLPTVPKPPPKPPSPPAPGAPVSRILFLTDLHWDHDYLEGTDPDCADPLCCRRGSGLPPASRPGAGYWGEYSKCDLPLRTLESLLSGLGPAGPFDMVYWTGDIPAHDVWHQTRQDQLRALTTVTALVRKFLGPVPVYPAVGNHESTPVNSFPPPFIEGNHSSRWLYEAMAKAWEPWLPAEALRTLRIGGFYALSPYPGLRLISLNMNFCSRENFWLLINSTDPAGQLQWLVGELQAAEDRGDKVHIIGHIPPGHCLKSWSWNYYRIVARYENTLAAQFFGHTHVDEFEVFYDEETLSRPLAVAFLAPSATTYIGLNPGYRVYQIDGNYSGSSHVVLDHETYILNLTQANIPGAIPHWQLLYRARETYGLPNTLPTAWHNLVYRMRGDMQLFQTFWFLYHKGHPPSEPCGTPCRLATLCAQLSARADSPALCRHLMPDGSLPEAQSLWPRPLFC
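Steps: dispense placental human ASM, pin compound, wait 10 min at room temperature, add HMU-PC0 substrate at 9 uM final, incubate 60 min at 37 °C, add stop solution raising pH to 10, read fluorescence.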
HeLa tox = counter-screen for pyruvate kinase M2 activators: HeLa cytotoxicity. shares compounds with PKM2 act. HeLa viability, CellTiter-Glo ATP luminescence, 24 h. activity change, negative = cytotoxicity, % at 57.5 µM. 230 tested, under 10 active
Large screens that a line does not name were inactive (follow-up assays come after a bar, where shown). Unless noted, the call rests on the fitted dose curve; in most records, active means well fitted curve in the direction sought with a large enough effect; inconclusive means small, poorly fitted or top-dose-only effect, or another doubt; inactive means no such curve, though single readings can be large; an effect the other way counts as inactive or inconclusive.

N#C/C(=C/c1ccc(-c2ccc(S(N)(=O)=O)cc2)o1)c1nc2ccccc2s1	IL-2 act 71.1
Cc1ccc(Cn2ncc3c4sc(C)cc4n(C)c3c2=O)cc1	none (no result: IL-2 act, PKM2 act, S-ASM inh) | HeLa tox inactive
Cc1cc2c(s1)c1cnn(Cc3ccc(F)cc3)c(=O)c1n2C	none (no result: IL-2 act, PKM2 act, S-ASM inh) | HeLa tox inactive
COc1ccccc1OCCNC(=O)C(CCSC)NC(=O)c1ccccc1Cl (centres undefined)	none (no result: PKM2 act)
Cc1ccc(-n2cc(S(=O)(=O)c3ccc(C)cc3)[nH]c2=O)cc1	PKM2 act 7.1µM | HeLa tox inactive
COC(=O)[C@@]1(Cc2ccc(F)cc2)[C@H]2c3cc(C(=O)N(C)C)n(Cc4ccc(C)o4)c3C[C@H]2CN1C(=O)c1ccccc1	PKM2 act 7.08µM (no result: S-ASM inh)
CCN1C(=O)c2cccc3c(S(=O)(=O)Nc4ccccc4)ccc1c23	PKM2 act 4µM | HeLa tox inconclusive
Cc1ccc(O)c(-c2cc(C(=O)NCc3ccncc3)[nH]n2)c1	none
Cn1c(Cn2cnc3ccccc32)nc2ccccc21	PKM2 act inconclusive
Cc1ccc(-c2nnn(CC(=O)N(Cc3cccs3)C(C(=O)NC(C)(C)C)c3ccco3)n2)o1 (centres undefined)	none
C[C@H]1CN(S(=O)(=O)c2ccc3c(c2)OCCO3)CCN1S(=O)(=O)c1c(F)cccc1F	none (no result: PKM2 act) | HeLa tox inactive
COc1cc(C)ccc1OCc1cc(C(=O)NCc2ccncc2)no1	none
CSc1c(C#N)c(N)nc2sc(C(=O)c3ccccc3)c(N)c12	IL-2 act 275.0
O=C(NCC(=O)N1CCC(Cc2ccccc2)CC1)c1ccccc1F	none (no result: PKM2 act, S-ASM inh)
Cc1cc2c(s1)c1cnn(-c3ccccc3)c(=O)c1n2C	none (no result: PKM2 act) | HeLa tox inactive
Nc1ccc(C(=O)Oc2ccc([N+](=O)[O-])cc2)cc1	PKM2 act 39.8µM
Cc1nc2ccc(OC(=O)c3ccccc3)cc2s1	none
COCCOC(=O)c1c(C)nc(SCC(=O)Nc2ccc(OC)cc2)c(C#N)c1-c1ccco1	none
COCCNc1ncnc2c1cnn2Cc1ccccc1Cl	none (no result: PKM2 act)
Cc1oc(=O)c(NC(=O)c2ccccc2)cc1C(=O)c1ccccc1	none
CCOC(=O)c1c(C)nc2sc3c(=O)n(-c4ccc(C)cc4)cnc3c2c1-c1ccc(OC)cc1	none
Cn1c(-c2ccc(F)cc2)cnc1NCc1ccc(F)cc1F	none
O=C(Nc1ccc(Cl)cc1)[C@@H]1[C@@H]2C(=O)N(c3ccc4ccccc4c3)C(=O)[C@@H]2[C@H]2C=CC=NN21	PKM2 act inconclusive
COc1ccc2c(=O)c3c(=O)n(-c4ccc(C)cc4)c(-c4ccccc4)nc3oc2c1	none (no result: IL-2 act, S-ASM inh)
O=C(CSc1nc2cc(Cl)c(Cl)cc2[nH]1)c1ccc2c(c1)OCO2	none
Cc1nc(COC(=O)c2ccc(S(=O)(=O)N3CCCC3)cc2)cs1	PKM2 act 28.2µM
Cc1ccc(C(=O)Nc2ccc(C(=O)O)cc2)cc1S(=O)(=O)NCc1ccccc1	IL-2 act 535.2
Cc1c(/C=N/NC(N)=O)c2ccccn2c1C(=O)c1ccc(F)cc1	IL-2 act inconclusive
O=c1c2cc(Br)ccc2[nH]c(=S)n1Cc1cccnc1	PKM2 act inconclusive
COc1ccc(/C=C2\SC(=S)N(CCC(=O)N(CCO)Cc3ccccc3)C2=O)cc1OC	none (no result: PKM2 act)
NC(=O)COC(=O)c1ccc(S(=O)(=O)N2CCCCCC2)cc1	none
Cc1c(C(=O)c2ccc(N(C)C)cc2)c2ccccn2c1CCC#N	none
O=S(=O)(NCCCCCNS(=O)(=O)c1c(F)cccc1F)c1ccc2c(c1)OCCO2	none (no result: PKM2 act) | HeLa tox inactive
N#Cc1c(N)n(CCNC(=O)c2cccs2)c2nc3ccccc3nc12	none
CNC(=S)N/N=C/c1c(C)c(C(=O)c2ccc(F)cc2)n2ccccc12	IL-2 act 83.3 (no result: PKM2 act)
CC(C)(C)c1cc(-c2n[nH]c(=S)n2-c2ccc(Cl)cc2)n[nH]1	none
Cc1cc(C)cc(N=C2NC(=O)/C(=C/c3cccs3)S2)c1	none
Cc1cc(Cl)cc2c(N=Nc3ccccc3C(=O)O)c(O)[nH]c12	none (no result: PKM2 act)
O=C(/C=C/c1ccco1)NCC(=O)N/N=C/c1ccc(Cl)cc1	none
COC(=O)c1ccc(C(NC(=O)OCc2ccccc2)/C(I)=C/[C@@H](C)C(=O)NCc2ccc(OC)c(O)c2)cc1 (some centres undefined)	none (no result: IL-2 act, S-ASM inh)
O=C(NCCN1C(=O)S/C(=C/c2cccnc2)C1=O)c1cccs1	none (no result: PKM2 act)
Cc1cccc(-n2c(C)cc(/C=C3/C(=N)N4C(c5ccccc5)=CSC4=NC3=O)c2C)c1	none
O=S(=O)(c1ccc2c(c1)OCCO2)N1C[C@@H]2C[C@H]1CN2S(=O)(=O)c1c(F)cccc1F	none (no result: PKM2 act)
CCN1C(=O)S/C(=C\c2ccc(N3CCOCC3)cc2C)C1=O	none
CS(=O)(=O)N(CC(=O)NC1CCCCC1)Cc1ccc(F)cc1	none
c1ccc(-n2ncc3c(NCc4ccco4)ncnc32)cc1	none
Cc1ccc(CN2CCN(CC(=O)NCc3ccc(Cl)cc3)C2=O)cc1	none
Cn1nccc1C(=O)N1CCN(c2ccc(F)cc2)CC1	none
Cc1cc2c(s1)c1cnn(Cc3ccccc3)c(=O)c1n2C	none (no result: IL-2 act, PKM2 act, S-ASM inh) | HeLa tox inactive
Cc1[nH]nc(SCC(=O)NCc2ccccc2)c1[N+](=O)[O-]	none
COc1ccc(C(=O)NCCN2C(=O)S/C(=C\c3cccnc3)C2=O)cc1[N+](=O)[O-]	PKM2 act 3.5µM | HeLa tox inactive
Cc1cc2c(s1)c1cnn(Cc3ccccc3Cl)c(=O)c1n2C	none (no result: IL-2 act, PKM2 act, S-ASM inh) | HeLa tox inactive
Cc1oc(=O)c(NC(=O)c2ccc(Cl)cc2)cc1C(=O)c1ccccc1	PKM2 act 6.3µM | HeLa tox inactive
COC(=O)[C@@]1(Cc2ccc(F)cc2)[C@H]2c3cc(C(=O)N(C)C)n(Cc4ccccc4)c3C[C@H]2CN1C(=O)c1ccccc1	none
Cc1cccnc1NC(=O)c1ccc(S(=O)(=O)N2CCC(C)CC2)cc1	none (no result: PKM2 act)
O=C(Nc1ncnc2sc3c(c12)CCCCC3)c1ccc(F)cc1	none
CCOC(=O)c1oc2nc(C(C)C)c3c(c2c1N)CCC3	none
C/C(=N/NC(=O)CNC(=O)/C=C/c1ccco1)c1ccc(Cl)cc1	PKM2 act 25.1µM
O=C(NCCc1c[nH]c2ccccc12)[C@@H]1C[C@H]1[C@@H](NP(=O)(c1ccccc1)c1ccccc1)c1ccccc1	none (no result: IL-2 act, S-ASM inh)
Cc1cc2c(s1)c1cnn(Cc3ccc(F)cc3F)c(=O)c1n2C	none (no result: IL-2 act, PKM2 act, S-ASM inh) | HeLa tox inactive
Cc1nnc2sc(SCC(=O)Nc3nccs3)nn2c1=O	PKM2 act 1.4µM | HeLa tox inactive
O=C1C=CC(=O)N1CCNc1ncc(C(F)(F)F)cc1Cl	PKM2 act 18µM
CCOC(=O)c1c(CSC(=N)N)n(-c2ccc(Br)cc2)c2cc(Br)c(OC(C)=O)cc12	none
CCN1C(=O)c2cccc3c(S(=O)(=O)Nc4ccncc4)ccc1c23	none
CC(=O)N1CCOc2ccc(S(=O)(=O)N3CCCCC3)cc21	none (no result: PKM2 act)
Cc1cc2c(s1)c1cnn(Cc3ccc(S(C)(=O)=O)cc3)c(=O)c1n2C	none (no result: IL-2 act, PKM2 act, S-ASM inh) | HeLa tox inactive
CCN1C(=O)c2cccc3c(S(=O)(=O)Nc4ccccn4)ccc1c23	PKM2 act inconclusive
O=C(CSc1n[nH]c(-c2cccnc2)n1)Nc1ccc([N+](=O)[O-])cc1Br	none
CCOC(=O)c1c(-c2ccc(C)o2)csc1NC(=O)CN1CCCCC1	none
CC1(C(=O)NS(=O)(=O)c2cccs2)CCN1C(=O)c1cccc(F)c1 (centres undefined)	none (no result: PKM2 act, S-ASM inh)
CN1CCOc2ccc(S(=O)(=O)N3CCN(S(=O)(=O)c4c(F)cccc4F)CC3)cc21	none (no result: IL-2 act, PKM2 act, S-ASM inh) | HeLa tox inactive
COC(=O)c1ccc(C(NC(=O)OCc2ccccc2)/C(I)=C/[C@@H](C)C(=O)NCc2ccc(C)o2)cc1 (some centres undefined)	PKM2 act 14.1µM (no result: IL-2 act, S-ASM inh)
CCOc1c(Cl)cc(CNCc2ccncc2)cc1OC	none
